Reference: PubChem BioAssay AID488969 (Vanderbilt High Throughput Screening Facility, 2010)
Whole data set: some 110,000 compounds, median “z-score” near -0.1, cut for the highest 2% near 2. This is one part of a sample in which the highest values are shown more often than they occur. Activity calls are given as the source filed them.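 The calls were made as follows: active = z-score in the third read window above 3 or below -3; inactive = the rest.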

target: Metabotropic glutamate receptor 8 (Rattus norvegicus) (UniProt P70579); test: rat mGluR8 modulators via GIRK flux, primary screen, cell-based, thallium flux, HTS (AID 488969); conditions: HEK293 rat mGluR8, GIRK (G protein-gated inwardly rectifying potassium channel) thallium flux, FluoZin2; at 10 µM; stronger effect = higher value; submaximal glutamate (EC20) added with thallium
Sequence (P70579 whole entry, looked up): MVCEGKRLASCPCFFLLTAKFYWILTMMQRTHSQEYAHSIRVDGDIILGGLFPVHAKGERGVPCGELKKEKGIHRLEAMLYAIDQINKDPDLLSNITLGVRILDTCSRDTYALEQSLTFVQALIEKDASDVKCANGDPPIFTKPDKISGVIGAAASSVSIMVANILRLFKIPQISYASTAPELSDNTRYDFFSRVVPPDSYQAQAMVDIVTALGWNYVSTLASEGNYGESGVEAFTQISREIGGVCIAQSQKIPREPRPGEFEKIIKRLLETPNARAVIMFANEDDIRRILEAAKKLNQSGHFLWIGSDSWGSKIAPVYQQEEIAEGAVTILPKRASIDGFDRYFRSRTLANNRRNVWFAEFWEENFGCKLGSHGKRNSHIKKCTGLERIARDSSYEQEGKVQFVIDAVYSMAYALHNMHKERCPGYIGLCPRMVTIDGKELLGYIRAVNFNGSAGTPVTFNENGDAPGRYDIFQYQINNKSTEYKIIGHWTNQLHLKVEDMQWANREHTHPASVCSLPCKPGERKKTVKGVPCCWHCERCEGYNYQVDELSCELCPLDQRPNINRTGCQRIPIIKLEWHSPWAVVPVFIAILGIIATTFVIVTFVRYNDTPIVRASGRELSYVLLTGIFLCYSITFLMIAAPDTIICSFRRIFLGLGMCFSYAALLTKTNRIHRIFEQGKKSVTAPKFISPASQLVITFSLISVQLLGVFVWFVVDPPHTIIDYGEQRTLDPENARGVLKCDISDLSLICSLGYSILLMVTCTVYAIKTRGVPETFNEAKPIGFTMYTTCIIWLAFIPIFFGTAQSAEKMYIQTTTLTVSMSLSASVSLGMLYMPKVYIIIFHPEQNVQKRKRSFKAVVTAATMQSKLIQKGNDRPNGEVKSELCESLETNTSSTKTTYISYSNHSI

**Q.** Which z-score does the source give for `CC1CCCC(NC(=O)Cn2cc3c(n2)CCCCC3)C1C` (stereo unspecified) here?
**A.** 0.237

**Q.** With `CCN(CC)CCCNC(=O)c1cc2c(=O)n(C)c3ccccc3c2n1C` as the molecule, how does the z-score read?
**A.** 1.21

**Q.** `O=C(NCC1COc2ccccc2O1)c1ccccc1` (stereo unspecified) was tested. Which z-score did it give?
**A.** 0.298

**Q.** For `O=C(CN1C(=O)C2CC=CCC2C1=O)Nc1nnc(SCc2ccc(Cl)cc2)s1` (stereo unspecified), which z-score is on record?
**A.** -0.31

**Q.** How did the z-score turn out when `Cc1ccc(Cl)cc1NC(=O)Cn1cccc1` was run?
**A.** -0.44

**Q.** How did the z-score turn out when `O=C(/C=C/c1ccccc1)NC(NC(=S)Nc1cccc(O)c1)C(Cl)(Cl)Cl` (stereo unspecified) was run?
**A.** 2.09

**Q.** How did the z-score turn out when `Cc1ccc(N2C(=O)c3ccccc3C2Nc2ccccc2)nc1` (stereo unspecified) was run?
**A.** -0.424

**Q.** `O=C(NCc1ccccn1)C(F)(F)C(F)(F)C(=O)NCc1ccccn1` was tested. Which z-score did it give?
**A.** -0.509

**Q.** `Cc1ccc(S(=O)(=O)N2CCCCC2)cc1NC(=O)COC(=O)C1CC2C=CC1C2` (stereo unspecified) was tested. Which z-score did it give?
**A.** 2.38

**Q.** For `Cc1c(O)ccc(/C(Cc2ccc3ccccc3n2)=N\O)c1O`, which z-score is on record?
**A.** -0.308

**Q.** For `COc1ccccc1NC(=S)NC(=O)CCCOc1ccc(Cl)cc1Cl`, which z-score is on record?
**A.** -0.0968

**Q.** For `COc1cc2cc3c(N)c(C(=O)Nc4sc(C)c(C)c4C#N)sc3nc2cc1OC`, which z-score is on record?
**A.** 0.0438

**Q.** Which z-score does the source give for `O=C1c2ccccc2C(=O)N1Nc1ccccc1` here?
**A.** 4.88 (active)

**Q.** `O=C(NC1CCCC1)C(Cc1ccccc1)n1cccc1` (stereo unspecified) was tested. Which z-score did it give?
**A.** 0.182

**Q.** Which z-score does the source give for `CCN=C1SC(C(=O)Nc2cccc(C)c2)CC(=O)N1CC` (stereo unspecified) here?
**A.** -0.145

**Q.** How did the z-score turn out when `C/C(=N/NC(=O)OC(C)(C)C)c1ccco1` was run?
**A.** -0.124

**Q.** How did the z-score turn out when `O=C(CC1NC2CCCCC2NC1=O)Nc1cccc(C(F)(F)F)c1` (stereo unspecified) was run?
**A.** 0.497

**Q.** With `C/C(=N/NC(=O)c1cc(Cl)ccc1O)C12CC3CC(CC(C3)C1)C2` as the molecule, how does the z-score read?
**A.** 3.19 (active)

**Q.** Which z-score does the source give for `O=C(NNc1c2ccccc2nc2ccccc12)c1cccc(O)c1` here?
**A.** -0.199

**Q.** How did the z-score turn out when `CCOc1ccc(CNC(=O)CCn2c(=O)oc3ccccc32)cc1OC` was run?
**A.** 0.903

**Q.** For `CS(=O)(=O)Nc1ccc(C(=O)NC2CCCC2)cc1`, which z-score is on record?
**A.** -0.00695

**Q.** Which z-score does the source give for `CCOc1cc(-c2cc(-c3ccc(C)cc3)nc(N)c2C#N)ccc1O` here?
**A.** -0.244

**Q.** How did the z-score turn out when `O=[N+]([O-])c1ccc(OCC(O)CN2CCN(c3ccccc3F)CC2)cc1` (stereo unspecified) was run?
**A.** -0.357

**Q.** For `O=C(NC(NC(=S)Nc1ccccc1C(=O)O)C(Cl)(Cl)Cl)c1ccco1` (stereo unspecified), which z-score is on record?
**A.** -0.106

**Q.** `S=C1NC(c2ccccc2)=NCN1c1ccc(Cl)cc1` was tested. Which z-score did it give?
**A.** 3.19 (active)

**Q.** `CCCOc1ccccc1Nc1nnc(C)c(=O)[nH]1` was tested. Which z-score did it give?
**A.** 0.409

**Q.** For `O=C(NC1CC1)C1CCCN1S(=O)(=O)c1ccc2ccccc2c1` (stereo unspecified), which z-score is on record?
**A.** -0.112

**Q.** For `CCn1c(=N)n(CC(=O)c2ccco2)c2ccccc21`, which z-score is on record?
**A.** 0.33

**Q.** Which z-score does the source give for `COc1cccc(NC(=O)N(CCCN2CCOCC2)C(C)c2cc3ccccc3o2)c1` (stereo unspecified) here?
**A.** -2.21

**Q.** How did the z-score turn out when `CCOc1ccc2nc(N3C(=O)/C(=C/c4ccc(Cl)cc4)NC3=S)sc2c1` was run?
**A.** 1.05

**Q.** With `COc1cccc(/C(O)=C2/C(=O)C(=O)N(Cc3ccco3)C2c2ccncc2)c1` (stereo unspecified) as the molecule, how does the z-score read?
**A.** -0.192

**Q.** How did the z-score turn out when `COc1ccc(N2C(=O)CC(Nc3ccc(C)cc3)C2=O)cc1` (stereo unspecified) was run?
**A.** -0.557

**Q.** For `Nn1c(SCC(=O)N2CCN(S(=O)(=O)c3ccc(Cl)cc3)CC2)nnc1-c1cccs1`, which z-score is on record?
**A.** -0.22

**Q.** For `Cc1cc(-c2n[nH]c(=S)n2/N=C/c2cccc([N+](=O)[O-])c2)n[nH]1`, which z-score is on record?
**A.** -0.221

**Q.** Which z-score does the source give for `CS(=O)(=O)N1N=C(c2ccc3nccnc3c2)CC1c1ccccc1` (stereo unspecified) here?
**A.** -0.111

**Q.** Which z-score does the source give for `O=C(Cc1ccccc1)NC(NC(=S)Nc1cc(Cl)ccc1Cl)C(Cl)(Cl)Cl` (stereo unspecified) here?
**A.** -0.195

**Q.** With `Cc1cc(=O)n2cc(-c3ccccc3)nc2[nH]1` as the molecule, how does the z-score read?
**A.** -0.318

**Q.** How did the z-score turn out when `CN(C1CCCCC1)S(=O)(=O)c1ccc2c(c1)c(=O)c(C(=O)N1CCc3ccccc3C1)cn2C` was run?
**A.** -1.33

**Q.** Which z-score does the source give for `COCCCNC(=O)CS(=O)(=O)Cc1nc(-c2cccc(OC)c2)oc1C` here?
**A.** 0.565

**Q.** Which z-score does the source give for `OCCNCCOc1ccccc1-c1ccccc1` here?
**A.** -0.00757

**Q.** With `Cc1cc(C)nc(NS(=O)(=O)c2ccc(NC(=O)c3ccc(S(=O)(=O)N4CC(C)OC(C)C4)cc3)cc2)n1` (stereo unspecified) as the molecule, how does the z-score read?
**A.** -0.605

**Q.** How did the z-score turn out when `COc1ccc2c(-c3ccccc3)cc(SCC(=O)N(C)C3CCS(=O)(=O)C3)nc2c1` (stereo unspecified) was run?
**A.** 2.36

**Q.** For `C/C(Cn1cnc([N+](=O)[O-])n1)=N\NC(=O)c1ccc(Br)cc1`, which z-score is on record?
**A.** -0.261

**Q.** Which z-score does the source give for `COc1ccccc1S(=O)(=O)Nc1cccc(-c2nnc3n2CCCCC3)c1` here?
**A.** -0.163

**Q.** How did the z-score turn out when `Cc1occc1C(=O)N/N=C/C1=C(N2CCOCC2)C(=C\c2ccc(Cl)cc2Cl)/CC1` was run?
**A.** 0.0547

**Q.** How did the z-score turn out when `COCCn1c(SCC(=O)NCc2ccco2)nc2cccnc21` was run?
**A.** 0.0661

**Q.** For `Cc1ccc(-n2[nH]c(C)c(/C=N/c3ccccn3)c2=O)cc1`, which z-score is on record?
**A.** 6.24 (active)

**Q.** `CC1(C)Oc2nc3ccccc3n2/C1=C\C#N` was tested. Which z-score did it give?
**A.** -0.233

**Q.** How did the z-score turn out when `c1cncc(-c2nc3ccccc3[nH]2)c1` was run?
**A.** -0.186

**Q.** With `Cc1cc(Cl)ccc1N=C1N=C(N)c2ccccc21` as the molecule, how does the z-score read?
**A.** -1.75

**Q.** `CCOC(=O)C1=C(C)C(c2ccccc2)NC(=S)N1` (stereo unspecified) was tested. Which z-score did it give?
**A.** 0.0117

**Q.** Which z-score does the source give for `COc1ccc(/C=N/c2oc(-c3ccccc3)cc2C#N)cc1` here?
**A.** -0.0521

**Q.** How did the z-score turn out when `C=CCNC(=O)C(=O)N/N=C/c1ccco1` was run?
**A.** 0.424

**Q.** For `c1nnnn1C12CC3CC(CC(C3)C1)C2`, which z-score is on record?
**A.** 0.487

**Q.** `Fc1ccc(/C=N/NC(=S)Nc2ccc(Cl)cc2)cc1F` was tested. Which z-score did it give?
**A.** 6.19 (active)

**Q.** With `CC(=O)N1C(=O)c2cccc3cccc(c23)C(=O)N1C(C)=O` as the molecule, how does the z-score read?
**A.** 0.73

**Q.** How did the z-score turn out when `CCc1nnc(NC(=O)CSc2nc(-c3ccc(F)cc3)cc(-c3ccccc3)c2C#N)s1` was run?
**A.** 2.35

**Q.** `O=c1[nH]c2sc3c(c2c(=O)n1Cc1ccccc1)CCC3` was tested. Which z-score did it give?
**A.** -0.117

**Q.** How did the z-score turn out when `CCOC(=O)c1oc2ccccc2c1NC(=O)COc1ccc(F)cc1` was run?
**A.** -0.456

**Q.** Which z-score does the source give for `CC1Cc2ccccc2N1C(=O)CSc1ccccc1` (stereo unspecified) here?
**A.** -0.501

**Q.** `C=CCNC(=S)N1CCN(c2ccc([N+](=O)[O-])cc2)CC1` was tested. Which z-score did it give?
**A.** 2.09

**Q.** `COc1ccc(Cl)cc1N(CC(=O)Nc1ccccc1SC)S(C)(=O)=O` was tested. Which z-score did it give?
**A.** 0.203

**Q.** With `N=C(CC1CC(=O)NC(=O)C1)C1=C(O)CCCC1=O` as the molecule, how does the z-score read?
**A.** 2.31

**Q.** `CC1CCCCC1NC(=S)NC(=O)c1ccccc1Br` (stereo unspecified) was tested. Which z-score did it give?
**A.** 0.799

**Q.** With `Cc1ccc(C)n1-c1ccc(C(=O)NN)cc1` as the molecule, how does the z-score read?
**A.** 2.5

**Q.** `CCC(=O)c1ccc(N2CCCCCC2)c(F)c1` was tested. Which z-score did it give?
**A.** -0.499

**Q.** `Nc1ccccc1SCC(=O)Nc1ccc(N2CCOCC2)cc1` was tested. Which z-score did it give?
**A.** 2.53

**Q.** `COCCOC(=O)C1=C(C)NC2=C(C(=O)CC(C)(C)C2)C1c1ccc2c(c1)OCO2` (stereo unspecified) was tested. Which z-score did it give?
**A.** -0.115

**Q.** Which z-score does the source give for `CCCCc1nc(N2CCOCC2)c(C#N)c2c1COC(C)(C)C2` here?
**A.** -0.434

**Q.** How did the z-score turn out when `O=C(COC(=O)c1ccc(-c2nnc(-c3ccccc3)o2)cc1)c1ccccc1` was run?
**A.** -0.145

**Q.** How did the z-score turn out when `Cc1ccc(-c2cn(-c3ccccc3)c(SCC(N)=O)n2)cc1C` was run?
**A.** -1.06

**Q.** With `Clc1ccc2[nH]c3c(NCC4CCCO4)ncnc3c2c1` (stereo unspecified) as the molecule, how does the z-score read?
**A.** -3.05 (active)

**Q.** For `c1ccc(-n2nnnc2-n2ccnc2)cc1`, which z-score is on record?
**A.** 0.463

**Q.** Which z-score does the source give for `CCOC(=O)Cc1csc(NC(=O)CSc2nc3sc(C(=O)O)c(C)c3c(=O)[nH]2)n1` here?
**A.** 0.0555

**Q.** For `c1ccc(-c2ccc(-c3cnc4n3CCCCC4)cc2)cc1`, which z-score is on record?
**A.** 0.704

**Q.** For `COC(=O)c1cnn2c(C(F)(F)F)cc(-c3ccccc3)nc12`, which z-score is on record?
**A.** -0.00832
